PubChem BioAssay AID743343 (Broad Institute, 2014)
Results with a measured potency or affinity are listed apart.

System: Drosophila melanogaster bursicon receptor LGR2 (rickets)
Assay: blockers of bursicon-stimulated LGR2 cAMP reporter – cell-based, HEK293, CRE-luciferase reporter, cherry pick, set 2, dose response (AID 743343)
Conditions: bursicon-induced cAMP antagonist; series mostly up to 35 µM; activity change, negative = inhibition: at the top concentration; call rule not given here

Activity change, negative = inhibition, inactive:
CCOC(=O)C1=CCN(S(=O)(=O)c2ccccc2C)C1c1cccc(C)c1 (stereo not drawn) -23%, O=C(O)CSc1cc(NS(=O)(=O)c2cccc([N+](=O)[O-])c2)c2ccccc2c1O -26.4%, CC(C)(C)c1nc2ccc(Cl)cn2c1CC1CCCCC1 -5.76%, C[C@@H]1CN([C@H](C)CO)C(=O)CCCn2nncc2CO[C@H]1CN(C)C(=O)Nc1cccc2ccccc12 -37.9%, C=CCn1c(SCC(=O)Nc2ncc(Cc3ccc(C)c(Cl)c3)s2)nnc1-c1ccncc1 47.3%, Cc1ccnc(N2C(=O)c3ccccc3C2Nc2ccc3c(c2)OCCO3)c1 (stereo not drawn) -7.03%, CCN(C(=O)COC(=O)C12CC3CC(CC(O)(C3)C1)C2)c1c(N)n(Cc2ccccc2)c(=O)[nH]c1=O 16.3%, Cc1cccc(Cn2ncc(Cl)c(Cl)c2=O)c1 6.59%, Cc1ccc(NC(=O)c2ncn(CC(=O)NCc3ccc4[nH]ccc4c3)n2)cc1C 33.6% [at 16 µM], CO[C@H]1CN(C)C(=O)c2ccc(NC(=O)C3CC3)cc2OC[C@@H](C)N(C(=O)Cc2ccccn2)C[C@H]1C -0.993%, COc1ccc(N(CC(=O)NCc2cccs2)S(=O)(=O)c2ccc(C(C)=O)cc2)cc1 53.2%, C[C@H](CO)N1C[C@H](C)[C@H](CN(C)Cc2ccccc2)Oc2c(NS(=O)(=O)c3cn(C)cn3)cccc2C1=O -3.04%, O=C(CN1CCOc2ccccc21)NCc1ccc(F)cc1 -11.2%, C[C@H](CO)N1C[C@H](C)[C@@H](CN(C)CC2CCOCC2)Oc2ncc(Br)cc2C1=O 15.7%, COc1ccc(S(=O)(=O)N2CCOCC2)cc1NC(=O)COc1ccc(C)cc1 92.6% [at 16 µM], COc1cccc(C#Cc2ccc([C@@H]3[C@@H](CO)N(C(=O)C4CCC4)[C@H]3C#N)cc2)c1 -11.3%, Cc1ccc(S(=O)(=O)Nc2ccc3c(c2)CC(=O)N([C@H](C)CO)C[C@H](C)[C@H](CN(C)Cc2ccc(Cl)c(Cl)c2)O3)cc1 -12.7% [at 30 µM], Cc1noc2ncnc(Sc3ccc(Br)cc3)c12 -16.7%, CN(c1ccccc1)S(=O)(=O)c1cccc(NC(=O)c2cc(=O)c3ccccc3o2)c1 -24.6%, Cc1ccc(CNS(=O)(=O)c2ccc3c(c2)CCN3C(=O)CCCC(=O)O)cc1 -1.74%, CC(=O)Nc1cccc(-c2ccnc3c2CC(C(=O)NCc2cccnc2)O3)c1 (stereo not drawn) 15.8%, C[C@H]1CN([C@@H](C)CO)C(=O)c2cc(C#CCc3ccccc3)cnc2O[C@H]1CN(C)Cc1ccccc1 -26.2%, Cc1cccn2c(CNCC3(c4ccccc4)CCCC3)c(C(=O)N3CCOCC3)nc12 -3.35%, CCCCOc1cc(NCc2ccccc2)c2ncn(C(C)C)c2c1 -9.49%, O=[N+]([O-])c1ccc(-c2cnc(SC(c3ccccc3)c3ccccc3)[nH]2)cc1 -31.3%, O=C(NCCOc1ccccc1)[C@@H]1CCCN1C(=O)c1cccs1 -14% [at 16 µM], COc1ccc2cc(C#N)c(Nc3cccc(F)c3)nc2c1 34.4%, CCn1cc(S(=O)(=O)Nc2cccnc2)cn1 61.7%, CCc1nnc(NC(=O)CSc2nnc3ncccn23)s1 3.4%, C[C@@H]1CN([C@H](C)CO)C(=O)c2cc(C#CCN(C)C)cnc2O[C@@H]1CN(C)C(=O)CN1CCOCC1 -6.03%, Cc1cc(Cl)ccc1OCCCC(=O)Nc1cc(S(=O)(=O)N2CCOCC2)ccc1N1CCOCC1 -26.5%, COc1ccc2c3c([nH]c2c1)[C@H](CO)N(C(C)=O)CC31CCN(C(=O)CN2CCOCC2)CC1 -30.6%, CCOC(=O)Nc1ccc(N2CCOCC2)c(S(=O)(=O)Nc2ccc(Cl)cc2)c1 -36.6%, CCCCN(Cc1ccccc1)S(=O)(=O)c1cc2c(cc1Br)CC(C)N2C(C)=O (stereo not drawn) -4.42%, O=C(c1ccc(F)cc1)N1CC(=O)N2[C@@H](CO)[C@@H](c3ccc(C#CC4CCCC4)cc3)[C@@H]2C1 -3.09%, c1ccc(COc2cccc(-c3cc4nc(NCCCn5ccnc5)ccn4n3)c2)cc1 -31.2%, COc1cccc(C(=O)Nc2ccc3c(c2)OC[C@@H](C)N(CC2CC2)C[C@H](C)[C@H](OC)CN(C)C3=O)c1 1.05% [at 18 µM], CC(=O)c1c(C)[nH]c(C(=O)CN2C(=O)NC(C)(c3ccc(C)cc3)C2=O)c1C (stereo not drawn) 35%
